# Screening data as filed in PubChem BioAssay.
# Only some compounds are listed: those with a hit (about 8.7% of all), similar ones and a draw of the others.
# 12-LOX inh: Primary qHTS assay for inhibitors of human arachidonate 12S-lipoxygenase (ALOX12): Round 2; Polyunsaturated fatty acid lipoxygenase ALOX12 (Homo sapiens), P18054; purified 12hLO, xylenol orange hydroperoxide absorbance; Potency, µM (doses to about 108 µM), without a hit: at the top dose activity change, negative = inhibition, usual class: inhibitors; 1.1% of 580,000 active; AID 1671190, 2021; also: % is scaled to controls: 0 for no effect and ±100 for the full control effect
#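 Purified human 12hLO (150 nM final) in 25 mM Hepes, 0.01% Triton X-100, pH 7.0 was preincubated 15 min at room temperature with compound. Then 40 uM arachidonic acid was added, 30 min. Hydroperoxide was read by Fe-XO absorbance ratio 573/405 nm.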
# JMJD2A Tudor: qHTS Assay for Inhibitors of JMJD2A-Tudor Domain; Lysine-specific demethylase 4A (Homo sapiens), O75164; 4.4% of 390,000 active; AID 504339, 2011; Potency, µM (doses to about 114 µM), inactives show at the highest dose activity change, negative = inhibition, hits mostly inhibitors; AlphaScreen JMJD2A-Tudor / H3K4me3 peptide binding; also: % is scaled to controls: 0 for no effect and ±100 for the full control effect; nearly all actives have a fitted effect of over 50% in size
# Sfp inh: qHTS Assay for Inhibitors of Bacillus subtilis Sfp phosphopantetheinyl transferase (PPTase). AID 1490, 2009. Potency, µM, inactives show largest response in the series, negative = inhibition, usual class: inhibitors. Biochemical Sfp PPTase activity, qHTS. 3.5% of 310,000 active;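 also: the enzyme is Sfp with the accession as filed and its product quenches rhodamine fluorescence; 0% = enzyme reaction without inhibitor and -100% = no enzyme wells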
#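 With Hepes-Na pH 7.6 buffer containing 10 mM MgCl2, Sfp (15 nM) modified BHQ-2-YbbR (12.5 uM) using rhodamine-CoA (5 uM). Two reads 30 minutes apart at 525/598 nm yielded each well's rate.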
# G9a inh: qHTS Assay for Inhibitors of Histone Lysine Methyltransferase G9a | Potency, µM (highest dose often 102 µM), for inactives: at the highest dose activity, negative = inhibition, actives largely listed as inhibitors | G9a H3K9 monomethylation, AlphaScreen, 2 h | 8.8% of 350,000 active; also: % is scaled to controls: 0 for no effect and ±100 for the full control effect; nearly all actives have a fitted effect of over 75% in size
# Target sequence (Q96KQ7 913-1193 limits assumed): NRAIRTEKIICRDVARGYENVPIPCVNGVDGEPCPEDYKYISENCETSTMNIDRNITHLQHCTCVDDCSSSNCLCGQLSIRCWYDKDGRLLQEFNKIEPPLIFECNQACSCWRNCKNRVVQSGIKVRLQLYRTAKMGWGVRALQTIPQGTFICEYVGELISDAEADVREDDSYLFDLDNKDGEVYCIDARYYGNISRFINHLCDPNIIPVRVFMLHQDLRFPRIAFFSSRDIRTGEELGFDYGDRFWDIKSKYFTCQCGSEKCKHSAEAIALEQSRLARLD
#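 Step 1: enzyme (final 20 nM) with compound, 15 min RT. Step 2: substrate peptide 500 nM and SAM 20 uM, 2 h RT. Step 3: anti-H3K9me1 antibody and AlphaScreen beads, 10 min, then plate read.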
# BAZ2B inh: qHTS Assay for Inhibitors of BAZ2B; Bromodomain adjacent to zinc finger domain protein 2B (Homo sapiens), Q9UIF8; AlphaScreen BAZ2B-H3K14Ac peptide displacement; Potency, µM (doses to about 114 µM), for the others: at the highest dose activity change, negative = inhibition, actives largely listed as inhibitors; 4.4% of 360,000 active; AID 504333, 2011; also: % is scaled to controls: 0 for no effect and ±100 for the full control effect; nearly all actives have a fitted effect of over 60% in size
#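 Multi-concentration screen (max 110 uM) measuring displacement of acetylated histone H3 peptide from BAZ2B by AlphaScreen, using 50 nM protein, 50 nM peptide and 10 ug/mL streptavidin donor plus Ni-chelate acceptor beads.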
# HP1b binding inh: HTS for Inhibitors of HP1-beta Chromodomain Interactions with Methylated Histone Tails. Chromobox protein homolog 1 (Homo sapiens), P83916. AlphaScreen HP1-beta / biotin-H3K9me3 peptide binding. Potency, µM (doses to about 114 µM), inactives show top-dose activity change, negative = inhibition, usual class: inhibitors. 0.56% of 390,000 active; also: nearly all actives have a fitted effect of over 70% in size
# Target sequence (P83916 whole entry, looked up): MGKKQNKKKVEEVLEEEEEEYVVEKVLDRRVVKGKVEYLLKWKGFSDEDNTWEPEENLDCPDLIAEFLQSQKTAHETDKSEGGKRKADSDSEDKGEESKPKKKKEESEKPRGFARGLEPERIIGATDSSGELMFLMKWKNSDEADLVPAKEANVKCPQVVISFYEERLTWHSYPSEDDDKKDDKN
#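 Compound inhibition of the preformed complex between 50 nM HP1-beta and 50 nM biotinylated H3K9me3 peptide was read by AlphaScreen. Buffer was PBS pH 7.4 with 0.01% Tween-20. Incubations ran 30 min at room temperature, with 10 ug/mL donor/acceptor beads.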
# Starred values were filed as active, the others as inactive; i = inactive; ? = inconclusive; nt = no result shown; [ ] = another dose, or the depositor's remark. Calls follow the shape of the dose curve; as a rule, active = well fitted curve in the direction sought with a large enough effect; inconclusive = small, poorly fitted or top-dose-only effect, or another doubt; inactive = no such curve, though single readings can be large; an effect the other way counts as inactive or inconclusive. Potency is read from the fitted curve at half-maximal effect.
SMILES,12-LOX inh,JMJD2A Tudor,Sfp inh,G9a inh,BAZ2B inh,HP1b binding inh
c1csc(-c2noc(COc3ccc4c(c3)CCCC4)n2)c1,0%,242%,45µM*,4%[12.7 µM],234%,349%
Cn1nc([N+](=O)[O-])c(C(C#N)c2ccccn2)c(Cl)c1=O (stereo unspecified),-10%,-27%,-5%,11µM*,-36%,10%
CCOc1ccc(CCNC(=O)c2sc3nc4n(c(=O)c3c2C)CCC4)cc1OCC,18%,-17%,16%,-10%[12.7 µM],-10%,27%
CC(C)CSC1=NSC2=NC(=O)/C(=C\c3cccs3)C(=N)N12,-14%,?,23%,45µM*,?,-4%
Cc1cccc(NC(=O)N2CC3CC(C2)[C@H]2CCCC(=O)N2C3)c1 (stereo partly specified),25%,nt,nt,nt,nt,nt
COc1c2occc2c(OC)c2c(=O)cc(C)oc12,7%,-11%,5%,14%[59 µM],-5%,23%
CCCCNC(=O)C1(c2ccc(NC(=O)C(C)C)cc2)CCCCC1,-9%,nt,nt,nt,nt,nt
Cc1ccccc1N1C(=O)CC(Sc2nnc(-c3ccccc3)o2)C1=O (stereo unspecified),35%,-6%,10µM*,7.9µM*,-5%,-2%
Brc1cccc(OCCn2ccnc2)c1,?,3.5µM*,56µM*,8.9µM*,40µM*,-16%
CSc1ccc(/C=C/c2nc(-c3ccc(F)cc3)cs2)cc1,9%,nt,nt,nt,nt,nt
CN(C(=O)CSc1nc2cc(Cl)ccc2c(=O)n1Cc1ccco1)C1CCS(=O)(=O)C1 (stereo unspecified),1%,-23%,-13%,-12%,?,24%
O=C(c1ccc2c(c1)OCO2)N1CCN(c2nnc3ccccn23)CC1,38%,nt,nt,nt,nt,nt
CCC[n+]1c(C)sc2c3c(ccc21)CCCC3,nt,45µM*,-4%,50µM*,-23%,40µM*
CCOC(=O)C(NC(=O)CC)C(OC(=O)CC)c1ccccc1 (stereo unspecified),-30%,nt,nt,nt,nt,nt
O=C(c1cccs1)N(Cc1ccccn1)Cc1ccco1,-8%,?,79µM*,?,?,-4%
C(=N\n1cnnc1SCc1ccccc1)/c1ccco1,0%,-23%,3%,56µM*,0%,26%
CCN(CC)C(=O)[C@H]1C[C@H](CC(=O)NCCc2ccccn2)C(=O)N2CCc3c([nH]c4cc(-c5ccco5)ccc34)[C@]12C,?,?,nt,nt,nt,-6%
COc1ccccc1C1CCN(Cc2cccc3ccccc23)CC1,0%,-1%,9%,1%,-7%,42%
Cc1cc2oc(=O)sc2cc1NS(=O)(=O)c1cccc2cccnc12,18%,-36%,9%,-11%,-13%,20%
COc1ccc(CN(C)Cc2ccc(F)cc2)cc1,46%[176 µM],nt,nt,nt,nt,nt
COCCCNCCC(CCC(C)C)c1ccc2c(c1)OCO2 (stereo unspecified),?,20µM*,-15%,?,?,?
COc1ccc(-c2noc(CSc3nc(C4CC4)n(-c4ccccc4)n3)n2)cc1OC,-6%,nt,nt,nt,nt,nt
Cc1nc([C@@H]2CN(C(=O)c3nccc4ccccc34)C[C@H]2C(N)=O)n[nH]1,38%,nt,nt,nt,nt,nt
COC(=O)C1=CC(C(=O)c2cccs2)=NN(c2ccc(OC)cc2)C1C(=O)OC (stereo unspecified),1%,25µM*,-3%,13µM*,8.9µM*,?
O=C(O)C(c1c[nH]c2ccccc12)N1CCN(Cc2cccs2)CC1 (stereo unspecified),-22%,nt,nt,nt,nt,nt
SMILES,12-LOX inh,JMJD2A Tudor,Sfp inh,G9a inh,BAZ2B inh,HP1b binding inh
Cc1cc(C)n(CC(=O)N2CCCCC2C(=O)Nc2ccc(-n3nc(C)cc3C)cc2)n1 (stereo unspecified),1%,nt,nt,nt,nt,nt
COc1cccc(C2=CC(c3cccc(OC)c3OC(F)F)n3nnnc3N2)c1 (stereo unspecified),314%,14%,-16%,6%[12.7 µM],21%,40%
CC(C)C(NCc1c(Cl)cccc1Cl)C(=O)O (stereo unspecified),?,-18%,15%,79µM*,-1%,16%
COc1ccc(O)c(N)c1,nt,nt,56µM*,7.9µM*,50µM*,nt
Cc1cc2cc(CNC(=O)c3ccc(S(=O)(=O)N4CCCCC4)cc3)ccc2n1C,?,-8%,?,50µM*,-32%,31%
C=CCn1c(SCC(=O)NCCCC(=O)OCC)nc2scc(-c3ccco3)c2c1=O,?,-8%,18µM*,?,-14%,26%
CCC(=O)N(C1=C(NC(C)C)C(=O)c2ccccc2C1=O)C(C)C,-21%,-24%,-13%,45µM*,-31%,0%
CCCCCCNC(=O)CCNC(=O)c1ccccc1,-2%,nt,nt,nt,nt,nt
Cc1cccc(C)c1OCC(O)CN1CCN(c2ccccc2)CC1 (stereo unspecified),255%,-19%,8%,71µM*,?,32%
FC(F)(F)c1cccc(/C=N/Nc2ccc(Cl)cc2)c1,7.1µM*,nt,nt,nt,nt,nt
COc1ccc(N2CC(O)=C(c3nc(-c4ccc(F)cc4)cs3)C2=N)cc1Cl,i,40µM*,-23%,23%,-3%,-6%
CCN(CC)C(=O)Cn1cc(SCC(=O)Nc2cc(C)on2)c2ccccc21,-15%,89µM*,19%,-7%,-12%,14%
O=C(c1ccco1)N1CCN(C(c2ccccc2Cl)c2nnnn2Cc2ccco2)CC1 (stereo unspecified),?,-5%[11.4 µM],50µM*,-21%[59 µM],?,-13%
CCNc1ccccc1CP(=O)(c1ccccc1)c1ccccc1O (stereo unspecified),i,50µM*,1.4µM*,?,40µM*,32µM*
Cc1cc(C2CCCN2Cc2coc(-c3cccc(Cl)c3)n2)on1 (stereo unspecified),-10%,nt,nt,nt,nt,nt
CCCCCC1CCC(c2ccc(C(=O)CCN(C)C)cc2)CC1 (stereo unspecified),7.9µM*,nt,nt,nt,nt,nt
COc1ccc(-c2noc(CN3CCCC(C(=O)Nc4ccc(C)cc4)C3)n2)cc1OC (stereo unspecified),10%,nt,nt,nt,nt,nt
CC(C)Oc1ccc2c(=O)c(Oc3ccccc3)coc2c1,0%,nt,nt,nt,nt,nt
COc1ccc(N2CCN(C(=O)c3cc4c(-c5cccc(OC)c5)nn(C)c4s3)CC2)cc1,0%,40µM*,-9%,?,25µM*,?
CS(=O)(=O)c1ccc(S(=O)CC(=O)OCc2ccccc2)c([N+](=O)[O-])c1 (stereo unspecified),-21%,-15%,-27%,10µM*,-21%,24%
